The record followed here is PubChem BioAssay.

A number with no mark means an inactive call. For some assays here: Potency and affinity values are given separately. The source made the active and inactive calls. Unless noted, how the calls were made is not given here.

A short description of test [1]: antimalarial activity against Dd2 strain (AID 2302;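 active means growth inhibition above 50% at the single 2 µM test dose, taken to imply half-maximal potency below 2 µM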;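 further: 0% = DMSO untreated growth and 100% = chloroquine plus artemisinin killed control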). Particulars: P. falciparum Dd2 in RBCs, LDH growth readout, 72 h; at 2 µM; stronger effect = higher value.
Test [2] is described as follows: human hepatoma cell viability loss – ATP luminescence, cytotoxicity control for P. falciparum antimalarial project, primary screen (AID 2303;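 active means inhibition above 50%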;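 further: 0% = DMSO wells and 100% = digitonin-killed cells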). The note with it: HepG2 viability, 24-48 h, at 10 µM, stronger effect = higher value.
Test [3] deals with L-lactate dehydrogenase (Plasmodium falciparum (isolate CDC / Honduras)) (UniProt Q27743). Nature of the test: PfLDH activity inhibition – cell lysate, 3D7 strain, counter-screen for P. falciparum growth inhibition project (AID 2304).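 Further: 0% = vehicle and 100% = reference inhibitor.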 The note with it: P. falciparum 3D7 crude extract, LDH APAD/NBT absorbance; at 2 µM; stronger effect = higher value. A general note: Counterscreens check selectivity or assay interference.
L-lactate dehydrogenase (Plasmodium falciparum (isolate CDC / Honduras)), sequence (Q27743 whole entry, looked up): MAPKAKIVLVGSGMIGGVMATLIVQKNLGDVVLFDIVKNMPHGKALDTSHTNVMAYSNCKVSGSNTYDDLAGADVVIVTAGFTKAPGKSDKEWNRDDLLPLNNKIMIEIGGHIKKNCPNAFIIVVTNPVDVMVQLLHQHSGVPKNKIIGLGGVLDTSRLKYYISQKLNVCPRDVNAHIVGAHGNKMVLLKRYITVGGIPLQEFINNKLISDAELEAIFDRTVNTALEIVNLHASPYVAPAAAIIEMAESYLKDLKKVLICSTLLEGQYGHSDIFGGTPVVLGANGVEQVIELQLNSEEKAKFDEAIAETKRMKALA

Test [4] in a line: inhibition of 3D7 malaria parasite growth – strain 3D7 (AID 2306).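 Further: 0% = DMSO wells and 100% = chloroquine plus artemisinin control wells.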 Particulars: P. falciparum 3D7 erythrocytic growth, LDH absorbance, 72 h; at 2 µM; stronger effect = higher value.
The target in test [5] is Calcium-dependent protein kinase 1 (Plasmodium falciparum (isolate 3D7)) (UniProt P62344). Nature of the test: PfCDPK1 kinase inhibitors, biochemical, TCAMS library (AID 1159585; cut-off not given, nearly all actives have IC50 up to about 0.98 µM;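 further: inhibitors leave more ATP so luminescence rises with inhibition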). The note with it: recombinant PfCDPK1, Kinase-Glo ATP depletion luminescence.
Calcium-dependent protein kinase 1 (Plasmodium falciparum (isolate 3D7)), sequence (P62344 whole entry, looked up): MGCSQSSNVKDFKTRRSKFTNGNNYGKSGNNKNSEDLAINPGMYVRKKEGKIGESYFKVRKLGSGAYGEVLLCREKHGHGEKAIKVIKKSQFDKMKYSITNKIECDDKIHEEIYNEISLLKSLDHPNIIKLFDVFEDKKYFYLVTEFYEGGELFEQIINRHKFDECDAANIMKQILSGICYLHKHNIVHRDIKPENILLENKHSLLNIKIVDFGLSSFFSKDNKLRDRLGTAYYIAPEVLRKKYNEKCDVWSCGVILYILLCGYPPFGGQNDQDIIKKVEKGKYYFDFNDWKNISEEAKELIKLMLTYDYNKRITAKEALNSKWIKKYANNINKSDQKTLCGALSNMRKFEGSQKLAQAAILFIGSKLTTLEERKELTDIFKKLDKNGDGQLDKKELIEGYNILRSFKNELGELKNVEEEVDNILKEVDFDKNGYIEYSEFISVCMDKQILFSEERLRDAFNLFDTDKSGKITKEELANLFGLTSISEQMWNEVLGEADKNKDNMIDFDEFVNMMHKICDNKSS
The target in test [6] is Plasmodium falciparum protein kinase 6 (PK6, PF3D7_1337100) (UniProt Q8IDW1). Description: PfPK6 kinase inhibitors, biochemical, TCAMS library (AID 1159586). Particulars: recombinant PfPK6, Kinase-Glo ATP depletion luminescence. Background: Kinase-Glo measures the ATP left after a reaction by luminescence.
Plasmodium falciparum protein kinase 6 (PK6, PF3D7_1337100), sequence (Q8IDW1 1-305): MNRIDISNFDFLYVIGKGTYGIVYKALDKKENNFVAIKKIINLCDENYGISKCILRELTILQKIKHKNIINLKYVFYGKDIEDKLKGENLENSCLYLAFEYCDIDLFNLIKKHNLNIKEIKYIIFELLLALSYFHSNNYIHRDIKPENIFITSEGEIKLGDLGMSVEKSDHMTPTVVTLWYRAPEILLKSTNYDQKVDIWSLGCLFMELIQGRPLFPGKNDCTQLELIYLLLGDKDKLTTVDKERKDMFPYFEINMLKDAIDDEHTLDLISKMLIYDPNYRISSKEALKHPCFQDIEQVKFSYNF
For test [7], the target named is Protein kinase 7 (PK7), Plasmodium falciparum 3D7 (PF3D7_0213400) (UniProt Q7YTF7). Nature of the test: inhibition of Plasmodium PK7 catalytic activity – biochemical, TCAMS antimalarial set, Kinase-Glo luminescence (AID 1159587). Particulars: recombinant PfPK7, Kinase-Glo ATP depletion luminescence.
Protein kinase 7 (PK7), Plasmodium falciparum 3D7 (PF3D7_0213400), sequence (Q7YTF7 1-343): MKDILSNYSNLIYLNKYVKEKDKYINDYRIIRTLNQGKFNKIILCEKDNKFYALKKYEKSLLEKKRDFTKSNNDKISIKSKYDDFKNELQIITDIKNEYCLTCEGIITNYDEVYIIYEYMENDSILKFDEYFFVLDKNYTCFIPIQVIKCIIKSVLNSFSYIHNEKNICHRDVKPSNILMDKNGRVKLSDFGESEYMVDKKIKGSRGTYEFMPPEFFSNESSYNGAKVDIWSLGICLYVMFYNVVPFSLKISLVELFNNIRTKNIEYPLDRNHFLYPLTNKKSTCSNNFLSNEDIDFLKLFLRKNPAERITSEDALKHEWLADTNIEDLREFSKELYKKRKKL
Test [8] has as its target Calcium-dependent protein kinase 4 (Plasmodium falciparum (isolate 3D7)) (UniProt Q8IBS5). Description: PfCDPK4 kinase inhibitors, biochemical, TCAMS library (AID 1159588; cut-off not given, nearly all actives have IC50 up to about 0.91 µM). The note with it: recombinant PfCDPK4, Kinase-Glo ATP depletion luminescence.

Calcium-dependent protein kinase 4 (Plasmodium falciparum (isolate 3D7)), sequence (Q8IBS5 whole entry, looked up): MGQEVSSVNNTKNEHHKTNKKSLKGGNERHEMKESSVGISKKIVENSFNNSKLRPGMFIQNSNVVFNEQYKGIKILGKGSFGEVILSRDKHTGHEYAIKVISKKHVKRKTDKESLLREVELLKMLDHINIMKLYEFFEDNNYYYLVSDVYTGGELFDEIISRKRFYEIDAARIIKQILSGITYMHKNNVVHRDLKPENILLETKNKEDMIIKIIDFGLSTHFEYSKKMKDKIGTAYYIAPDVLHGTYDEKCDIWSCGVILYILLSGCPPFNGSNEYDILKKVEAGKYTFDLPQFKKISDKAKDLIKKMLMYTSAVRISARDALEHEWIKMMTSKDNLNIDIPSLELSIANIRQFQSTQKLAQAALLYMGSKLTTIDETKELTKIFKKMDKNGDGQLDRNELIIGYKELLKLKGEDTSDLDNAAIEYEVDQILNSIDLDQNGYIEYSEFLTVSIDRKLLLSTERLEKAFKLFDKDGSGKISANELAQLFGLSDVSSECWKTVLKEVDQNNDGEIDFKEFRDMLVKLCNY

As for `CN1CCCC(CN2CCN(Cc3cccc(-c4ccc(-c5nc6ccc(C(F)(F)F)cc6[nH]5)cc4)c3)CC2)C1` (configuration not stated), the growth inhibition in test [1] is 96% (active); in test [4], 99% (active). Besides, the inhibition in test [2] is 100% (active); in test [3] it was 5%. In addition, the result in test [5], in test [6], in test [7] and in test [8] was inactive.
Turning to `NC1=NC(=O)C(=Cc2cn(-c3ccccc3)nc2-c2cccc(S(=O)(=O)N3CCCC3)c2)S1`, the values for the growth inhibition in test [1] and in test [4] were 68% (active) and 85% (active), respectively. Moreover, the inhibition was -4% in test [2] and 3% in test [3]. The result in test [5], in test [6], in test [7] and in test [8] was inactive.
As to `C[C@H]1[C@H](c2cccc(Cl)c2)OCC(C)(C)N1C(=O)CCN1CCCCC1`, the results for the growth inhibition in test [1] and in test [4] were 5% and 88% (active), respectively. The inhibition was 2% in test [2] and -1% in test [3]. In addition, the outcome in test [5], in test [6], in test [7] and in test [8] was inactive.
For the molecule `N#Cc1cccc(NC(=O)NC2CCN(CCCCCNC(=O)/C=C/c3ccc(Cl)c(Cl)c3)CC2)c1`, the values for the growth inhibition in test [1] and in test [4] were 7% and 100% (active), respectively. Also, the inhibition in test [2] was 31%; in test [3] it was 0%. Besides, the outcome in test [5], in test [6], in test [7] and in test [8] was inactive.
As for `c1ccc2[nH]c(-c3ccc(-c4ccc(CNCCc5ccncc5)cc4)s3)nc2c1`, the growth inhibition in test [1] is 98% (active); in test [4], 101% (active). Besides, the values for the inhibition in test [2] and in test [3] were 28% and -6%, respectively. Besides, the result in test [5], in test [6], in test [7] and in test [8] was inactive.
Regarding `CC1CN(c2ccc(NC(=O)c3ccsc3)cc2C(=O)N2CCN(Cc3ccc(C(C)(C)C)cc3)CC2)CC(C)O1` (configuration not stated), the growth inhibition was 80% (active) in test [1] and 90% (active) in test [4]. For the same molecule, the inhibition was 12% in test [2] and 7% in test [3]. In addition, the outcome in test [5], in test [6], in test [7] and in test [8] was inactive.
With `CN(c1ccc2c(c1)nc(Nc1ccc(Cl)cc1)n2C)c1ccnc(Nc2ccc(CS(C)(=O)=O)cc2)n1`, the results for the growth inhibition in test [1] and in test [4] were 52% (active) and 97% (active), respectively. Further, the values for the inhibition in test [2] and in test [3] were 91% (active) and -7%, respectively. Also, the outcome in test [5], in test [6], in test [7] and in test [8] was inactive.
In the case of `COc1ccc(NC(=O)CSc2nc(-c3ccccc3Cl)ns2)cc1OC`, the growth inhibition was 63% (active) in test [1] and 97% (active) in test [4]. For the same molecule, the inhibition in test [2] was -1%; in test [3], -2%. Besides, the result in test [5], in test [6], in test [7] and in test [8] was inactive.
As for `Cc1cccc(C)c1N1CCN(C2CCC(NC(=O)c3cc4ccccc4[nH]3)CC2)CC1` (configuration not stated), the figures for the growth inhibition in test [1] and in test [4] were 64% (active) and 101% (active), respectively. Also, the values for the inhibition in test [2] and in test [3] were 31% and -7%, respectively. Also, the result in test [5], in test [6], in test [7] and in test [8] was inactive.
Regarding `Cc1ccccc1C1CCN(c2ccc(NC(=O)c3ccc(Cl)nc3)cc2)CC1`, the values for the growth inhibition in test [1] and in test [4] were 82% (active) and 92% (active), respectively. For the same molecule, the inhibition in test [2] is 43%; in test [3], -2%. The result in test [5], in test [6], in test [7] and in test [8] was inactive.
Consider `CC(=O)N1CCC(C(=O)Nc2ccc(-c3cccc(-c4nc5ccc(C(F)(F)F)cc5[nH]4)c3)cc2)CC1`, for which the growth inhibition was 33% in test [1] and 88% (active) in test [4]. Also, the inhibition is 82% (active) in test [2] and -9% in test [3]. The outcome in test [5], in test [6], in test [7] and in test [8] was inactive.
In the case of `COc1ccc2nccc([C@@H](O)CN3CCC(NC(=O)CCC(=O)c4cc(C(C)(C)C)ccc4OC)CC3)c2c1`, the growth inhibition in test [1] is 51% (active); in test [4], 94% (active). The inhibition in test [2] is 26%; in test [3], -9%. Further, the result in test [5], in test [6], in test [7] and in test [8] was inactive.
Turning to `CC(=O)Nc1ccc(CN(Cc2ccc(C)cc2)Cc2cccc(Oc3ccccc3)c2)cc1`, the growth inhibition in test [1] is 87% (active); in test [4], 84% (active). For the same molecule, the inhibition in test [2] was 34%; in test [3], 1%. Besides, the outcome in test [5], in test [6], in test [7] and in test [8] was inactive.
`O=C(NCc1ccc(F)cc1)Nc1ccc(-c2ccc(-c3nc4ccccc4[nH]3)cc2)cc1`: the figures for the growth inhibition in test [1] and in test [4] were 98% (active) and 101% (active), respectively. The values for the inhibition in test [2] and in test [3] were 43% and 4%, respectively. The outcome in test [5], in test [6], in test [7] and in test [8] was inactive.
As to `O=C(Nc1ccc(N2CCN(Cc3ccccc3Cl)CC2)cc1)c1ccc([N+](=O)[O-])o1`, the growth inhibition in test [1] was 67% (active); in test [4], 91% (active). Further, the values for the inhibition in test [2] and in test [3] were 100% (active) and -4%, respectively. Further, the result in test [5], in test [6], in test [7] and in test [8] was inactive.
Regarding `CC(=O)N/N=C/[C@H](CCc1ccccc1)NC(=O)[C@H](CC(C)C)NC(=O)c1cccc(OCCN2CCOCC2)c1`, the growth inhibition in test [1] was 78% (active); in test [4], 94% (active). For the same molecule, the inhibition was 13% in test [2] and -6% in test [3]. Also, the result in test [5], in test [6], in test [7] and in test [8] was inactive.
On to `Cc1cc(C2NC(=O)c3ccccc3N2)c(C)n1-c1ccc2c(c1)OCO2` (configuration not stated), for which the growth inhibition was 85% (active) in test [1] and 86% (active) in test [4]. The inhibition is 13% in test [2] and -1% in test [3]. Besides, the result in test [5], in test [6], in test [7] and in test [8] was inactive.
Take `CCCNCc1ccc(-c2ccc(CN(Cc3cnc(C)cn3)C(=O)c3nn(-c4ccccc4)nc3C)cc2)nc1`: the growth inhibition in test [1] is 49%; in test [4], 99% (active). For the same molecule, the inhibition was 22% in test [2] and 0% in test [3]. Besides, the outcome in test [5], in test [6], in test [7] and in test [8] was inactive.
On to `O=C(c1ccc([N+](=O)[O-])o1)N1CCN(c2ccccc2)CC1`, for which the growth inhibition in test [1] is 72% (active); in test [4] it was 94% (active). In addition, the inhibition in test [2] was 44%; in test [3] it was 0%. Besides, the outcome in test [5], in test [6], in test [7] and in test [8] was inactive.

Usually inhibition stands for the drop in the measured response relative to a control, in per cent.
